Assay results taken from PubChem BioAssay (Tox21).
The source made the active and inactive calls. Unless noted, calls follow the shape of the dose curve; as a rule, active = well fitted curve in the direction sought with a large enough effect in the repeat runs; inconclusive = weak or mixed curves; inactive = no such curve, though single readings can be large; an effect the other way counts as inactive or inconclusive.

Legend:
[1] = test system: thyroid hormone receptor (rat, GH3 cells); experiment: qHTS assay to identify small molecule agonists of the thyroid receptor (TR) signaling pathway (AID 743066; calls by dose curve)
[2] = molecular target: Estrogen receptor (Homo sapiens) (UniProt P03372); experiment: qHTS assay to identify small molecule antagonists of the estrogen receptor alpha (ER-alpha) signaling pathway (AID 743069; active = well fitted curve in the direction sought with a large enough effect in the signal ratio in the repeat runs, not every such curve was filed as active; inconclusive = weak or mixed curves, or effect the other way; inactive = no such curve, though single readings can be large or run the other way; the % refers to the signal ratio)
Method in brief: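 ER-alpha-UAS-bla GripTite HEK293 line; 2% charcoal-stripped FBS overnight; plated, 4 hr 37C/5% CO2; cpd in DMSO + 17beta-estradiol, 18 hr 37C; LiveBLAzer B/G FRET substrate 2 hr RT; fluorescence intensity.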

[3] = molecular target: Estrogen receptor (Homo sapiens) (UniProt P03372); experiment: qHTS assay to identify small molecule agonists of the estrogen receptor alpha (ER-alpha) signaling pathway (AID 743075; calls by dose curve;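 also: HEK293 GripTite cells with ER-alpha and UAS-driven beta-lactamase reporter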; also: potency is read from the fitted curve at half-maximal effect)
[4] = molecular target: Estrogen receptor (Homo sapiens) (UniProt P03372); experiment: qHTS assay to identify small molecule agonists of the estrogen receptor alpha (ER-alpha) signaling pathway using the BG1 cell line (AID 743079); conditions: BG1Luc4E2 cells, ERE-luciferase agonist, 22 h; activation: at 70.3 µM (top of the series); also: nearly all actives have a fitted effect of over 20% in size; also: potency is read from the fitted curve at half-maximal effect
[5] = qHTS assay to identify small molecule antagonists of the estrogen receptor alpha (ER-alpha) signaling pathway using the BG1 cell line - cell viability counter screen (AID 743081);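 also: compound given together with 17beta-estradiol as the ER stimulus; nearly all actives have a fitted effect of over 45% in size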
Aromatase (Homo sapiens) = Aromatase (Homo sapiens) (UniProt P11511); experiment: qHTS assay to identify aromatase inhibitors (AID 743083); also: nearly all actives have a fitted effect of over 55% in size; also: potency is read from the fitted curve at half-maximal effect
[6] = qHTS assay to identify aromatase inhibitors - cell viability counter screen (AID 743084);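 also: cells stimulated with testosterone during compound exposure; nearly all actives have a fitted effect of over 55% in size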; also: potency is read from the fitted curve at half-maximal effect
[7] = molecular target: Aryl hydrocarbon receptor (Homo sapiens) (UniProt P35869); experiment: qHTS assay to identify small molecule that activate the aryl hydrocarbon receptor (AhR) signaling pathway (AID 743085); also: nearly all actives have a fitted effect of over 15% in size; also: potency is read from the fitted curve at half-maximal effect;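 as to activation: HG2L7.5c1 human HepG2 liver cells with stably integrated DRE-driven firefly reporter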
Method in brief: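 Luminescence (ONE-Glo) from a dioxin-responsive-element luciferase reporter in HG2L7.5c1 HepG2 cells after 24 hr compound exposure at 37C; viability measured by CellTiter-Fluor fluorescence beforehand.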

[8] = qHTS assay to identify small molecule that activate the aryl hydrocarbon receptor (AhR) signaling pathway - cell viability counter screen (AID 743086); also: nearly all actives have a fitted effect of over 45% in size; also: potency is read from the fitted curve at half-maximal effect
Method in brief: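 Cytotoxicity counter screen: CellTiter-Fluor signal (30 min, 37 C) in 4000 HepG2 cells/well carrying the DRE-luciferase reporter, following 24 h compound exposure at 37 C.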

[9] = molecular target: Peroxisome proliferator-activated receptor gamma (Homo sapiens) (UniProt P37231); experiment: qHTS assay to identify small molecule agonists of the peroxisome proliferator-activated receptor gamma (PPARg) signaling pathway (AID 743094; active = well fitted activation curve with a large enough effect in the signal ratio in the repeat runs, not every such curve was filed as active; inconclusive = weak or mixed curves, or effect the other way; inactive = no such curve, though single readings can be large or run the other way; the % refers to the signal ratio)
Method in brief: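 Compounds dissolved in DMSO were added to PPARg UAS-bla HEK293H cells for 17 h at 37C, and reporter expression was quantified by fluorescence intensity after 1 h with LiveBLAzer B/G FRET substrate.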

[10] = molecular target: Peroxisome proliferator-activated receptor gamma (Homo sapiens) (UniProt P37231); experiment: qHTS assay to identify small molecule antagonists of the peroxisome proliferator-activated receptor gamma (PPARg) signaling pathway (AID 743191; calls by dose curve; also: nearly all actives have a fitted effect of over 30% in size)
Method in brief: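 Beta-lactamase reporter under UAS control in HEK293H PPARg-bla cells; compound treatment 17 h at 37C. Read-out: fluorescence intensity after 1 h room-temperature incubation with LiveBLAzer B/G FRET substrate.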

[11] = qHTS assay to identify small molecule antagonists of the peroxisome proliferator-activated receptor gamma (PPARg) signaling pathway - cell viability counter screen (AID 743194); also: nearly all actives have a fitted effect of over 55% in size; also: potency is read from the fitted curve at half-maximal effect
Method in brief: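 Viability was measured as CellTiter-Glo luminescence in GeneBLAzer PPARg UAS-bla HEK293H cells. These cells had been exposed 17 h at 37 C to compounds together with rosiglitazone at 50 nM final, with the beta-lactamase readout taken in the same wells.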

[12] = qHTS assay for small molecule agonists of the antioxidant response element (ARE) signaling pathway - cell viability counter screen (AID 743203; calls by dose curve; also: nearly all actives have a fitted effect of over 55% in size; also: potency is read from the fitted curve at half-maximal effect)
Method in brief: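 Following 16 hrs of compound treatment at 37C, HepG2 cells with an ARE-controlled beta-lactamase gene were lysed with CellTiter-Glo. Luminescence was read after 30 min at room temperature.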

[13] = qHTS assay for small molecule activators of the heat shock response signaling pathway - cell viability counter screen (AID 743209); also: nearly all actives have a fitted effect of over 50% in size; also: potency is read from the fitted curve at half-maximal effect
Method in brief: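 Readout: CellTiter-Glo luminescence, 30 min at room temperature. System: HSE-bla HeLa cells, 1500/well, plated overnight. Treatment: compounds in DMSO, 5 h at 37 C.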

[14] = qHTS assay to identify small molecule agonists of the peroxisome proliferator-activated receptor delta (PPARd) signaling pathway - cell viability counter screen (AID 743211); also: nearly all actives have a fitted effect of over 55% in size; also: potency is read from the fitted curve at half-maximal effect
Method in brief: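 Viability was measured as CellTiter-Glo luminescence (30 min, room temperature) in the same wells as the beta-lactamase readout. GeneBLAzer PPARd UAS-bla HEK293H cells received compound after 5 h plating and were incubated 17 h at 37 C.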

[15] = qHTS assay to identify small molecule antagonists of the estrogen receptor alpha (ER-alpha) signaling pathway using the BG1 cell line (AID 743080; calls by dose curve;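 also: BG1 cells stimulated with 17beta-estradiol alongside compound; nearly all actives have a fitted effect of over 25% in size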; also: potency is read from the fitted curve at half-maximal effect); conditions: BG1Luc4E2 ERE-luciferase antagonist mode, luminescence; activity change, negative = inhibition: at 70.3 µM (top of the series)
Method in brief: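 After 5 days in phenol-red-free 10% charcoal-stripped FBS medium, BG1-Luc-4E2 cells were seeded, left 24 h at 37 C, co-treated with compounds and 17beta-estradiol for 21.5 h, then assayed for viability and luciferase.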

[16] = qHTS assay for small molecule agonists of the antioxidant response element (ARE) signaling pathway (AID 743202; active = well fitted activation curve with a large enough effect in the signal ratio in the repeat runs, not every such curve was filed as active; inconclusive = weak or mixed curves, or effect the other way; inactive = no such curve, though single readings can be large or run the other way; the % refers to the signal ratio; also: potency is read from the fitted curve at half-maximal effect)
Method in brief: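 Quantitative high-throughput format in HepG2 cells bearing an integrated ARE-beta-lactamase reporter. Compound exposure lasted 16 h at 37 C, and fluorescence was read 2 h after adding LiveBLAzer B/G substrate at room temperature.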

[17] = qHTS assay for small molecule activators of the heat shock response signaling pathway (AID 743210; active = well fitted activation curve with a large enough effect in the signal ratio in the repeat runs, with a control signal flat, not every such curve was filed as active; inconclusive = weak or mixed curves; the % refers to the signal ratio;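 also: HeLa cells with beta-lactamase reporter driven by heat shock elements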)
Method in brief: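 HeLa HSE-bla cells, overnight plating; cpd in DMSO 5 h, 37 C; LiveBLAzer B/G FRET substrate 2.5 h RT; fluorescence intensity read.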

[18] = qHTS assay to identify small molecule antagonists of the estrogen receptor alpha (ER-alpha) signaling pathway - cell viability counter screen (AID 743074; calls by dose curve;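 also: HEK293 cells carrying ER-alpha-UAS-bla reporter stimulated with 17beta-estradiol; nearly all actives have a fitted effect of over 45% in size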; also: potency is read from the fitted curve at half-maximal effect)
% is scaled to controls: 0 for no effect and ±100 for the full control effect.

Sequence of Estrogen receptor (Homo sapiens) (P03372 whole entry, looked up): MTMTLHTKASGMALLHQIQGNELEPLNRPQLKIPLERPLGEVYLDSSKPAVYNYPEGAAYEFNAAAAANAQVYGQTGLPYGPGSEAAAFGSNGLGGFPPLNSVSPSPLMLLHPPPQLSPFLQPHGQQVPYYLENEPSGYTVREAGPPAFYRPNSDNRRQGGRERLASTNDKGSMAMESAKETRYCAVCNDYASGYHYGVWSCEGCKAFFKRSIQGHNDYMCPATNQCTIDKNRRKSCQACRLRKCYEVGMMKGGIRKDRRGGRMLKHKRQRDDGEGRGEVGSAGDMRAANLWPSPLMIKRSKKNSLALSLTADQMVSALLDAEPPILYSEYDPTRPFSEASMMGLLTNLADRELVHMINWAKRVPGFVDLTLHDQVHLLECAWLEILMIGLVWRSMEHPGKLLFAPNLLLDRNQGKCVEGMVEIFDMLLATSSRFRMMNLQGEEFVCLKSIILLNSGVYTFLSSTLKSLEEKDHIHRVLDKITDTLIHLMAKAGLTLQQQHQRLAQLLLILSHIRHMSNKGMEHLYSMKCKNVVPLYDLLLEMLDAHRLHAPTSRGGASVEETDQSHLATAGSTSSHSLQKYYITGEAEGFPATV
Sequence of Aromatase (Homo sapiens) (P11511 whole entry, looked up): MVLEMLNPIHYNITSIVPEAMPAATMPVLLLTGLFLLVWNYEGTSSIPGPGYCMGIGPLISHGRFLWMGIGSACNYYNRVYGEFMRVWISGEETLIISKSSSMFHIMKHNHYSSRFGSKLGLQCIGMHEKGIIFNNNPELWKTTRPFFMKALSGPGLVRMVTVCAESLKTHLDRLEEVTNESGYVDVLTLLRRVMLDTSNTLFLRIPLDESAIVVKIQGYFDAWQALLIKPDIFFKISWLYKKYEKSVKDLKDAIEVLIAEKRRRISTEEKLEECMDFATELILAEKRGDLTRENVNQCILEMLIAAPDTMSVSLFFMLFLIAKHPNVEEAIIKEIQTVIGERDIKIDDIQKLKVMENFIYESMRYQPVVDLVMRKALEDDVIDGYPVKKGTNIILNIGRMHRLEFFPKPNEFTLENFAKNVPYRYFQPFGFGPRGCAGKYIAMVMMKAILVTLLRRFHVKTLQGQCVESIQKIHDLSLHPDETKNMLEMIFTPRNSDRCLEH
Sequence of Peroxisome proliferator-activated receptor gamma (Homo sapiens) (P37231 whole entry, looked up): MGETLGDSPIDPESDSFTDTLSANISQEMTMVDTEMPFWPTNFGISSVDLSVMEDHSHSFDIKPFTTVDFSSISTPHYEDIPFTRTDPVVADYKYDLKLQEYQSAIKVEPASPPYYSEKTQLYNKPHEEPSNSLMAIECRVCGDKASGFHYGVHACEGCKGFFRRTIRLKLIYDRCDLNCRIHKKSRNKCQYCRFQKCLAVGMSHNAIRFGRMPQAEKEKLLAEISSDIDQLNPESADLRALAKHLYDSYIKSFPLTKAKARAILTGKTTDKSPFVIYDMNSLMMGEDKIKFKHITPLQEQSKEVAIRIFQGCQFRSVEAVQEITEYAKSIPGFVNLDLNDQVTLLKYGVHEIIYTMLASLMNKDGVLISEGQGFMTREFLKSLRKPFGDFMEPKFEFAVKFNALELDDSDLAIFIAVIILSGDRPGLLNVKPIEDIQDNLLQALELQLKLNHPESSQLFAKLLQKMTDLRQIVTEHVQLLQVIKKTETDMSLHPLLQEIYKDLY
Sequence of Aryl hydrocarbon receptor (Homo sapiens) (P35869 whole entry, looked up): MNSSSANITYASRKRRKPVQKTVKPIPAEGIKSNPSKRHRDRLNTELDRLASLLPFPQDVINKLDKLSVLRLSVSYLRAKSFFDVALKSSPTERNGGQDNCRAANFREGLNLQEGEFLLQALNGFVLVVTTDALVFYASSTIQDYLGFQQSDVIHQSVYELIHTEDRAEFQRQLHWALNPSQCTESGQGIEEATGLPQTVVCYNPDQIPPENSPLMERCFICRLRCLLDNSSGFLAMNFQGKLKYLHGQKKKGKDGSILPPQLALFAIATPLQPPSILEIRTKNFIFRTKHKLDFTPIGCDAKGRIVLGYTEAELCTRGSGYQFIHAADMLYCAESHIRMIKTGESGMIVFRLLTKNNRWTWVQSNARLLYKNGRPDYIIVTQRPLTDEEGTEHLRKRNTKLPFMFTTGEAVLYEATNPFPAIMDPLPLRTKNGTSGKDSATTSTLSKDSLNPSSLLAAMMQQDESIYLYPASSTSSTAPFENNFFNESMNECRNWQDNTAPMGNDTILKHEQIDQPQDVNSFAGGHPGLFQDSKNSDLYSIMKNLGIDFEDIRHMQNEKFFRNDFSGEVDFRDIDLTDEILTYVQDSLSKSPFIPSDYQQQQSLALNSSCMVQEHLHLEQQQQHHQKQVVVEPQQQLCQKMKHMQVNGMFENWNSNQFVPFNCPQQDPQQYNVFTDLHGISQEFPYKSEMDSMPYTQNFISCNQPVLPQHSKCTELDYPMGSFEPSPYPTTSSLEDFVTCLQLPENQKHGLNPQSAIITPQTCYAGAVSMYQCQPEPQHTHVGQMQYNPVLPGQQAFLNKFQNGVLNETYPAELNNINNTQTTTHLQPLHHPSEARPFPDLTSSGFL

S=C(SSSSSSC(=S)N1CCCCC1)N1CCCCC1
inactive: Potency [1] | Potency [2] | Potency [3] | Potency [4] | Potency [5] | Potency [7] | Potency [9] | Potency [10] | Potency [11] | Potency [12]
active: Potency (Aromatase (Homo sapiens)) 0.268 µM | Potency [6] 0.379 µM | Potency [8] 2.39 µM | Potency [13] 0.0763 µM | Potency [14] 0.108 µM

CCO[Si](CCCSSSSCCC[Si](OCC)(OCC)OCC)(OCC)OCC
inactive: Potency [1] | Potency [2] | Potency [3] | Potency [4] | Potency [15] | Potency [5] | Potency (Aromatase (Homo sapiens)) | Potency [6] | Potency [7] | Potency [8] | Potency [9] | Potency [11] | Potency [16] | Potency [12] | Potency [13] | Potency [17]

CN1[C@@H]2CC[C@@H]1CC(OC(=O)C(CO)c1ccccc1)C2 (stereo partly drawn)
inactive: Potency [18] | Potency [5] | Potency (Aromatase (Homo sapiens)) | Potency [6] | Potency [8] | Potency [11] | Potency [13] | Potency [14]

NCCCC(O)(P(=O)(O)O)P(=O)(O)O
inactive: Potency [1] | Potency [18] | Potency [5] | Potency [6] | Potency [8] | Potency [11] | Potency [16] | Potency [13] | Potency [14]

O=C1Nc2ccc(Cl)cc2[C@@](C#CC2CC2)(C(F)(F)F)O1
inactive: Potency [18] | Potency [3] | Potency [5] | Potency [8] | Potency [12]
active: Potency [15] 33.5 µM | Potency (Aromatase (Homo sapiens)) 23.7 µM | Potency [16] 13.3 µM | Potency [13] 5.31 µM

COc1ccccc1OCCNCC(O)COc1cccc2[nH]c3ccccc3c12 (stereo not drawn)
active: Potency [7] 21.1 µM | Potency [14] 23.7 µM
inactive: Potency [2] | Potency [18] | Potency [3] | Potency (Aromatase (Homo sapiens)) | Potency [8] | Potency [9] | Potency [13] | Potency [17]

Oc1ccc(-c2ccccc2)c(Cl)c1
active: Potency [3] 61.6 µM [inconclusive] | Potency [4] 54.5 µM
inactive: Potency [1] | Potency [18] | Potency [15] | Potency [5] | Potency (Aromatase (Homo sapiens)) | Potency [6] | Potency [7] | Potency [8] | Potency [9] | Potency [12] | Potency [13] | Potency [14]

Cc1cccc(C)c1NC(=O)CN1CCN(CCCC(c2ccc(F)cc2)c2ccc(F)cc2)CC1
inactive: Potency [18] | Potency [5] | Potency (Aromatase (Homo sapiens)) | Potency [6] | Potency [7] | Potency [9]
active: Potency [8] 11.4 µM | Potency [11] 26.6 µM | Potency [14] 18.8 µM

CN1[C@@H]2CC[C@H]1CC(OC(=O)C(CO)c1ccccc1)C2 (stereo partly drawn)
inactive: Potency [18] | Potency [5] | Potency (Aromatase (Homo sapiens)) | Potency [6] | Potency [8] | Potency [11] | Potency [13] | Potency [14]

CC(NCCC(c1ccccc1)c1ccccc1)c1ccccc1 (stereo not drawn)
inactive: Potency [7] | Potency [9]
active: Potency [18] 23.9 µM | Potency (Aromatase (Homo sapiens)) 29.8 µM | Potency [8] 26.6 µM | Potency [11] 23.7 µM | Potency [12] 33.5 µM | Potency [14] 29.8 µM

Clc1ccccc1CN1CCc2sccc2C1
inactive: Potency [1] | Potency [18] | Potency [5] | Potency (Aromatase (Homo sapiens)) | Potency [6] | Potency [7] | Potency [8] | Potency [11] | Potency [13]

Clc1ccc(C(Cn2ccnc2)OCc2ccsc2Cl)c(Cl)c1 (stereo not drawn)
inactive: Potency [15] | Potency [5] | Potency [6] | Potency [7] | Potency [9] | Potency [13]
active: Potency (Aromatase (Homo sapiens)) 5.31 µM | Potency [8] 26.6 µM | Potency [14] 29.8 µM

C=C(C)C(=O)OCCC[Si](Cl)(Cl)Cl
inactive: Potency [18] | Potency [5] | Potency (Aromatase (Homo sapiens)) | Potency [6] | Potency [7] | Potency [8] | Potency [9] | Potency [10] | Potency [11] | Potency [16] | Potency [12] | Potency [13] | Potency [17] | Potency [14]

CCOC(=O)COc1ccc(C)cc1
inactive: Potency [2] | Potency [18] | Potency [3] | Potency [4] | Potency [15] | Potency [5] | Potency (Aromatase (Homo sapiens)) | Potency [6] | Potency [7] | Potency [8] | Potency [11] | Potency [12] | Potency [14]

Brc1ccccc1-c1ccccc1
inactive: Potency [1] | Potency [8]

CCC(C)(C)c1cc(O)c(C(C)(C)CC)cc1O
active: activity change, negative = inhibition [15] 6.54% | Potency (Aromatase (Homo sapiens)) 24.3 µM | Potency [11] 21.9 µM | Potency [12] 54.5 µM | Potency [13] 38.9 µM
inactive: Potency [1] | Potency [3] | Potency [4] | Potency [5] | Potency [7] | Potency [8]

Cc1ccc(-n2[nH]c(C)c(N=Nc3cccc(-c4cccc(C(=O)O)c4)c3O)c2=O)cc1C
inactive: Potency [12] | Potency [13]
active: Potency [11] 2.37 µM | Potency [14] 26.6 µM
